ELG1 genotoxic: qHTS screen for small molecules that induce genotoxicity in human embryonic kidney (HEK293T) cells expressing luciferase-tagged ELG1; HEK293T ELG1-luciferase reporter, luminescence, 16 h; Potency, µM (doses to about 46 µM), for the others: at the top dose activity change, positive = activation, hits mostly activators; 1.3% of 330,000 active; also: % of control where 0% means no effect; nearly all actives have a fitted effect of over 60% in size
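DMSO vehicle served as control against compound-treated ELG1-luciferase HEK293T cells; exposure lasted 16 hr at 37 °C and 5% CO2, followed by ONE-Glo luminescence detection after 30 min.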
Rab9 prom act: qHTS Assay for Rab9 Promoter Activators | Huh7 Rab9 promoter-luciferase reporter, luminescence, 24 h | Potency, µM (top dose mostly 9.22 µM), for the others: at the top dose activation, negative = inhibition, usual class: activators | 2.8% of 320,000 active | AID 485297, 2010; also: % of control where 0% means no effect; nearly all actives have a fitted effect of over 60% in size
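Luminescence from Amplite-detected luciferase (10 minutes, ambient) reports Rab9 promoter activation. Before that, stable Rab9-luciferase Huh7 cells (1500/well, reduced-serum OP-MEM I plus 10% FBS) were exposed to compound for 24 hours at 37C.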
NPC1 promoter act: qHTS Assay for NPC1 Promoter Activators | Potency, µM (series often up to 9.22 µM), without a hit: top-dose activation, usual class: activators | AID 485313, 2010 | 2.4% of 320,000 active | Huh7 NPC1 promoter luciferase reporter, 24 h; also: % of control where 0% means no effect; nearly all actives have a fitted effect of over 60% in size
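Cells: Huh7 expressing luciferase under the NPC1 promoter, 1500/well. Seeded 2 h, compound added, incubated 24 h at 37 °C. Luciferase reagent, 10 min ambient, then luminescence.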
ELG1 DNA repair: qHTS screen for small molecules that inhibit ELG1-dependent DNA repair in human embryonic kidney (HEK293T) cells expressing luciferase-tagged ELG1; HEK293T ELG1-luciferase reporter, luminescence, 16 h; DNA damage induced by 5-fluorouridine; Potency, µM (top dose mostly 46.1 µM), without a hit: at the highest dose activity change, negative = inhibition, most hits filed as inhibitors; 2.3% of 330,000 active; AID 504467, 2011; also: % is scaled to controls: 0 for no effect and ±100 for the full control effect; nearly all actives have a fitted effect of over 55% in size
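In this reporter screen, reduction of luminescence relative to DMSO vehicle indicated activity. Compounds and 5-fluorouridine were added together to 2,000 cells per well, incubated for 16 hr at 37 °C, then developed with ONE-Glo.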
SMN2 splice enh: qHTS Assay for Enhancers of SMN2 Splice Variant Expression. HEK293 SMN2-luciferase splicing reporter, luminescence, 30-36 h. Potency, µM (highest dose often 46.1 µM), for inactives: at the highest dose activity change, positive = activation, usual class: activators. 2.8% of 210,000 active. AID 1458, 2008; also: % of control where 0% means no effect; nearly all actives have a fitted effect of over 55% in size
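HEK293 cells carry an SMN2 minigene-luciferase reporter in which exon 7 inclusion puts luciferase in frame. Cells were seeded at 2000 cells/well, attached for 10-12 hours, then exposed to compounds for 30-36 hours at 37C before ONE-Glo luminescence.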
FLuc modulator: qHTS profiling assay for firefly luciferase inhibitor/activator using purifed enzyme and Km concentrations of substrates (counterscreen for miR-21 project). 6.9% of 360,000 active. purified FLuc, Km substrates, luminescence inhibition. Potency, µM (doses to about 57.5 µM), inactives show at the top dose activity change, negative = inhibition, hits mostly inhibitors;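 also: plate controls were vehicle for no effect and reference inhibitor for full effect; nearly all actives have a fitted effect of over 55% in size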
Target sequence (P08659 whole entry, looked up): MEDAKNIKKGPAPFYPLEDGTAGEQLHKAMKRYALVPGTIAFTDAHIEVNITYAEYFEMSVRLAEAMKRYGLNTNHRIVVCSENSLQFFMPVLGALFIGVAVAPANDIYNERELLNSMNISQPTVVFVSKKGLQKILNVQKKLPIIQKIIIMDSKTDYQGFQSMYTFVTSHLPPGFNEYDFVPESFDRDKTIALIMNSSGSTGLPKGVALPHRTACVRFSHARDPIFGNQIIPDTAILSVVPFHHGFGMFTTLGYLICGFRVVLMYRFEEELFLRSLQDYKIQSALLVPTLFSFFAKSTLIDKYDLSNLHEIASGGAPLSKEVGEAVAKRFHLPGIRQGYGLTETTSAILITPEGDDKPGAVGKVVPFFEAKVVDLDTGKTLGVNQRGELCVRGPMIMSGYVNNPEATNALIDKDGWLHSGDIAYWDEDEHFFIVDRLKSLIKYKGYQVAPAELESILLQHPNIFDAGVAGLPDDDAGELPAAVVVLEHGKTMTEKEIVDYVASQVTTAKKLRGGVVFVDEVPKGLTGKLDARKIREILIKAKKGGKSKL
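Biochemical qHTS of compounds, final roughly 60 µM downward over six points, against 10 nM purified firefly luciferase using Km concentrations of substrates (10 uM D-luciferin, 10 uM ATP) in Tris acetate pH 7.5 buffer; luminescence output.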
An asterisk follows results filed as active; ? = inconclusive; . = not tested or not shown; [ ] = remark or other dose. In the library only some 9.3% were active in any assay of this set; here they are far more common. Calls follow the shape of the dose curve; as a rule, active = well fitted curve in the direction sought with a large enough effect; inconclusive = small, poorly fitted or top-dose-only effect, or another doubt; inactive = no such curve, though single readings can be large; an effect the other way counts as inactive or inconclusive. Potency is read from the fitted curve at half-maximal effect.

SMILES | ELG1 genotoxic | Rab9 prom act | NPC1 promoter act | ELG1 DNA repair | SMN2 splice enh | FLuc modulator
CN(C1CCCCC1)S(=O)(=O)c1ccc(S(=O)(=O)N2CCN(C(=O)c3ccccc3F)CC2)cc1 | -5.7% | -4.0% | 0.9% | 18.4µM* | -30.3% | -1.1%
COc1ccc(/C=C/C(=O)Nc2ccccc2C(=O)O)cc1OC | ? | 0.891µM* | 1.41µM* | ? | -26.2% | 0.151µM*
Cc1nn(C)c(C)c1NC(=O)COc1ccc(Cl)cc1Br | 1.1% | -28.4% | -28.7% | 3.1% | . | -9.1%
Cn1c(=O)c2c(nc(CN3CCc4ccccc4C3)n2Cc2ccc(Cl)cc2)n(C)c1=O | -0.1% | 3.4% | -2.3% | 26.4% | -12.6% | 1.7%
O=C(O)c1cccc(NC(=O)c2cccc(S(=O)(=O)Nc3cccc([N+](=O)[O-])c3)c2)c1 | -0.3% | 4.2% | 2.0% | 14.0% | . | ?
Cc1ccc(-c2csc(-c3c[nH]c4ccccc34)n2)c(C)c1 | 2.4% | 6.1% | ? | 23.5% | 20.9% | ?
O=C(N/N=C/c1oc(O)c2ccccc12)c1ccccc1O | 14.5% | -4.8% | -1.7% | 25.3% | -10.3% | 10.7µM*
COc1ccc([N+](=O)[O-])cc1C1NN=C(c2ccccc2O)S1 (configuration not stated) | 3.8% | 16.3% | -2.6% | ? | -16.5% | ?
CCCCOc1ccc(C(=O)N/C(=C/C=C/c2ccccc2)C(=O)NC)cc1 | 1.8% | 0.4% | 0.9% | ? | -3.3% | 16.9µM*
COc1cc(C(=O)Nc2cccc(-c3nc4cc(C)cc(C)c4o3)c2)cc(OC)c1OC | -6.0% | -2.7% | -2.9% | ? | -16.0% | 5.36µM*
CCOC(=O)C1=C(COC(=O)c2cccc(N(C)C)c2)NC(=O)NC1C (configuration not stated) | ? | 2.82µM* | ? | ? | . | 23.9µM*
Cc1ccc2c(=O)n3c(nc2c1)C(Cc1ccccc1)NC(=O)c1ccc(Cl)cc1-3 (configuration not stated) | -0.6% | 1.5% | -2.7% | -16.8% | . | 2.0%
O=C(Nc1cccc(C(=O)N2CCCCC2)c1)c1ccc(Cl)cc1 | -2.0% | 25.8% | 16.1% | 2.3% | . | ?
CC1CN(S(=O)(=O)c2cc(C(=O)N(CCc3ccccc3)Cc3ccccc3)ccc2Cl)CC(C)O1 (configuration not stated) | -10.7% | -3.9% | -2.0% | 23.1µM* | . | 2.1%
C/C(=N\NC(=O)c1nc2ccccn2c1C)c1cc2ccccc2o1 | -6.5% | 3.1% | -1.6% | -29.2% | 10.5% | -3.5%
Cc1nc2cc(-c3ccsc3-n3c(C)ccc3C)[nH]n2c(=O)c1Cl | -8.5% | -2.0% | 0.5% | 2.8% | -10.7% | 1.2%
O=C(NCc1cccnc1)C1COc2ccccc2O1 (configuration not stated) | 0.8% | 2.9% | -0.7% | 6.5% | -10.5% | 1.1%
Cc1cc(C)c(C(=O)COC(=O)c2nn(C)c(=O)c3ccccc23)cc1C | 1.2% | -4.8% | -3.1% | ? | . | 10.7µM*
Cc1c(/C=C/C(=O)c2ccc(O)cc2)cnn1C | 20.6µM* | ? | ? | ? | ? | 10.7µM*
COc1ccc2oc(=O)c(C(=O)OCC(=O)c3ccc([N+](=O)[O-])cc3)cc2c1 | -1.2% | 0.2% | -5.2% | 3.6% | -4.6% | -1.8%
COCCCNC(=O)/C(C#N)=C/c1cc(C)[nH]c1C | 5.5% | 11.8% | 4.6% | 2.5% | 5.3% | -17.7%
Cc1cccc(NC(=O)CSc2cc(C)c3ccccc3n2)c1 | . | . | . | . | 8.91µM* | -18.5%
CCCCC(=O)N(Cc1nc2sc(C)c(C)c2c(=O)[nH]1)C1CCCC1 | -1.0% | -2.3% | 0.0% | 20.6µM* | . | -4.3%
CCSc1nnc(NC(=O)C2CCN(S(=O)(=O)c3ccccc3C(F)(F)F)CC2)s1 | -4.4% | -9.2% | -3.1% | 23.1µM* | -6.2%[1.84 µM] | 3.2%
COc1ccc(Nc2nc(-c3cccnc3)cs2)c(OC)c1 | 0.6% | ? | 3.55µM* | ? | . | 21.3µM*
SMILES | ELG1 genotoxic | Rab9 prom act | NPC1 promoter act | ELG1 DNA repair | SMN2 splice enh | FLuc modulator
N#Cc1ccccc1OCCN1C(=O)c2ccccc2C1=O | 13µM* | 29.3% | 25.9% | ? | . | ?
CCCCn1c(CN(C)Cc2ccccc2)nc2c1c(=O)n(C)c(=O)n2C | -7.2% | -13.5% | -7.8% | ? | -58.3% | 4.6%
COCCNc1nnc(SCC(=O)Nc2nnc(-c3ccccc3)o2)s1 | 12.2% | -5.4% | -0.8% | 20.4% | . | 19µM*
COc1ccc(C(=O)NCCSc2ccccc2)cc1OC | ? | ? | ? | ? | 14.1µM* | ?
COc1ccc(N2CCN(c3cc(C)nc4ccc(OC)cc34)CC2)cc1 | -7.1% | -2.8% | 1.3% | 13µM* | . | -1.1%
Cc1cc(/C=C(\C#N)C(N)=O)c(C)n1-c1ccc(N2CCOCC2)c([N+](=O)[O-])c1 | -12.4% | -1.4% | -3.0% | 23.1µM* | -23.9% | 1.1%
Cc1ccc(Cl)c(OCC(=O)Nc2ccc3c(c2)OCCO3)c1 | 14.2% | 1.41µM* | 2.82µM* | ? | 17.8µM* | 1.9µM*
O=S(=O)(Nc1cccc(S(=O)(=O)N2CCCCCC2)c1)c1ccccc1 | -2.5% | -2.5% | -1.0% | 2.4% | . | -12.6%
O=S(=O)(c1ccc(OC(F)(F)F)cc1)N1CCC(c2nnnn2-c2ccc(F)cc2)CC1 | . | . | . | . | 4.5% | -4.0%
COCC(=O)N(Cc1nc2sc(C)c(C)c2c(=O)[nH]1)C1CCCCC1 | 2.2% | -4.0% | -2.0% | 6.1% | . | 2.3%
O=C(COc1ccccc1-c1ccccc1)NNC(=O)NC1CCCCC1 | -6.4% | 0.8% | 1.2% | ? | 13.7% | 2.1%
O=C(NCCN1CCOCC1)c1ccc(Cl)cc1O | 1.8% | 5.9% | 3.0% | 3.0% | . | 0.8%
COC(=O)CSc1nc2ccc(C)cc2cc1C#N | ? | 0.794µM* | 3.55µM* | ? | 2.82µM* | ?
COc1ccc(Cl)cc1NC(=O)Nc1ccccc1SC | 9.5% | -4.4% | -1.1% | -10.4% | -4.0% | 5.7%
CCN(C(=O)c1cc2c(=O)n(CC)c3ccccc3c2s1)c1cccc(C(F)(F)F)c1 | . | . | . | . | -0.4% | 4.2%

Assay outcomes from PubChem.
